Screens (PubChem BioAssay)
Sampled rows, rich in hits. Any-hit rate of the full collection: about 9.2%.
ELG1 genotoxic – induces genotoxicity in HEK293T cells with luciferase-tagged ELG1; HEK293T ELG1-luciferase reporter, luminescence, 16 h; Potency, µM (highest dose often 46 µM), without a hit: at the highest dose activity change, positive = activation, actives largely listed as activators; 1.3% of 330,000 active; note: % of control where 0% means no effect; nearly all actives have a fitted effect of over 60% in size
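Reporter readout depends on ELG1 protein level, which increases with genetic stress. After 16 hr compound exposure at 37 °C, luciferase activity was quantified using ONE-Glo.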
FLuc modulator – firefly luciferase modulation, counter-screen for miR-21 project. Potency, µM (highest dose often 57.5 µM), inactives show at the highest dose activity change, negative = inhibition, actives largely listed as inhibitors. 6.9% of 360,000 active. purified FLuc, Km substrates, luminescence inhibition. P08659;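 note: plate controls were vehicle for no effect and reference inhibitor for full effect; nearly all actives have a fitted effect of over 55% in size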
Target sequence (P08659 whole entry, looked up): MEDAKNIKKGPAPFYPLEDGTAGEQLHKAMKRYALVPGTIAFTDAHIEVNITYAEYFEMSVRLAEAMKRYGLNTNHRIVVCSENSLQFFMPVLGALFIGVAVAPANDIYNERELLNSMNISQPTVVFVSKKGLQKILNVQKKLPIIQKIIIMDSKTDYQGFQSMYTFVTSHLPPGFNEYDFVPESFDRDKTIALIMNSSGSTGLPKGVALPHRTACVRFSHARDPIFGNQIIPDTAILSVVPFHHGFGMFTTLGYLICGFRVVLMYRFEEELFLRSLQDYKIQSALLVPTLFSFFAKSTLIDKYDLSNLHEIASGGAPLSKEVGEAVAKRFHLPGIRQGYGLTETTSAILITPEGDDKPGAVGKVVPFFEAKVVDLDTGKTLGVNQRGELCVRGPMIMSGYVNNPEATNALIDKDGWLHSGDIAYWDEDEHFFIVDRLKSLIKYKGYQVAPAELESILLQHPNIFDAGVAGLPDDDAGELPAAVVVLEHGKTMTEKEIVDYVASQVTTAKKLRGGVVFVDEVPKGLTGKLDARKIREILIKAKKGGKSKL
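Purified P. pyralis luciferase, 10 nM final, with Km-level 10 uM D-luciferin and 10 uM ATP in 50 mM Tris acetate pH 7.5, 10 mM Mg acetate, 0.01% Tween-20, 0.05% BSA; 6-point qHTS titration about 60 µM downward; luminescence read.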
ELG1 repair inh – inhibitors of ELG1-dependent DNA repair in HEK293T cells; HEK293T ELG1-luciferase reporter, luminescence, 16 h; DNA damage induced by 5-fluorouridine; Potency, µM (series often up to 46.1 µM), without a hit: top-dose activity change, negative = inhibition, most hits filed as inhibitors; 2.3% of 330,000 active; note: % is set by controls: 0 for no effect and ±100 for the full control effect; nearly all actives have a fitted effect of over 55% in size
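Reporter activity after DNA damage by 5-fluorouridine is monitored. Compound-treated cells incubate 16 hr at 37 °C, then ONE-Glo is added for 30 min before luminescence reading.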
NPC1 prom act – activates the NPC1 promoter; Huh7 NPC1 promoter luciferase reporter, 24 h; Potency, µM (top dose mostly 9.22 µM), for inactives: at the top dose activation, hits mostly activators; 2.4% of 320,000 active; note: % of control where 0% means no effect; nearly all actives have a fitted effect of over 60% in size
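Stable NPC1-promoter luciferase Huh7 line; cpd (DMSO) 24 h, 37 °C, 5% CO2; Amplite luciferase reagent 10 min RT; luminescence readout. qHTS format.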
SMN2 splice up – SMN2 splice variant enhancement; Potency, µM (titrated, usually from 46.1 µM), for the others: at the top dose activity change, positive = activation, usual class: activators; 2.8% of 210,000 active; HEK293 SMN2-luciferase splicing reporter, luminescence, 30-36 h; note: % of control where 0% means no effect; nearly all actives have a fitted effect of over 55% in size
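HEK293 cells carry an SMN2 […]–luciferase reporter in which exon 7 inclusion puts luciferase in frame. Cells were plated 10-12 h before compound addition, then incubated 30-36 h at 37C. ONE-Glo luminescence was read; sodium butyrate at 4.5 mM final served as control.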
Rab9 prom act – activates the Rab9 promoter | 2.8% of 320,000 active | Potency, µM (top dose mostly 9.22 µM), without a hit: at the top dose activation, negative = inhibition, actives largely listed as activators | AID 485297 | Huh7 Rab9 promoter-luciferase reporter, luminescence, 24 h; note: % of control where 0% means no effect; nearly all actives have a fitted effect of over 60% in size
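Measured in stably transfected Huh7 cells bearing a Rab9 promoter–luciferase construct: 24 h compound treatment at 37 °C, followed by luminescence detection.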
Numbers without * were called inactive; ? = inconclusive; . = no result shown; [ ] = another dose, or the depositor's remark. Calls come from the whole dose curve; as a rule, active = well fitted curve in the direction sought with a large enough effect; inconclusive = small, poorly fitted or top-dose-only effect, or another doubt; inactive = no such curve, though single readings can be large; an effect the other way counts as inactive or inconclusive. Potency is the fitted concentration of half-maximal effect.

SMILES | ELG1 genotoxic | FLuc modulator | ELG1 repair inh | NPC1 prom act | SMN2 splice up | Rab9 prom act
O=C(Nc1ccc2ccccc2c1)c1onc2c1CCCC2 | ? | 0.95µM* | ? | 0.4µM* | 8.9µM* | 0.56µM*
O=C(Cc1cccs1)Nc1ccc(N2CCOCC2)cc1 | ? | 17µM* | ? | ? | ? | ?
CC(=O)Nc1ccc(NC(=O)C(C)c2cccc(C(=O)c3ccccc3)c2)cc1 (stereo not given) | -5% | -16% | -25% | 1% | -6% | -3%
O=C(NC1=NCCS1)c1cc2ccccc2o1 | 2.3µM* | 1.2µM* | ? | 0.32µM* | 4µM* | 0.35µM*
COC(=O)c1c(-c2cccnc2)csc1NC(=O)c1cc(C)on1 | ? | 6µM* | ? | 2µM* | 11µM* | 1.8µM*
CCOC(=O)c1c(C)[nH]c(C(=O)COC(=O)c2ccccn2)c1C | 5% | 6µM* | 4% | 0% | -10% | 5%
COc1ccc2nc(NC(=O)CSc3nnc(-c4ccoc4C)n3C)sc2c1 | 19% | 2.7µM* | ? | 2.8µM* | ? | 3.5µM*
O=C(COc1cc(Cl)ccc1Cl)Nc1ccc2c(c1)CCC2 | 8% | 3% | 23% | 16% | 13% | 17%
C=CCC[C@H](Cc1ccc(F)cc1)C(=O)OC[C@H](Cc1c[nH]c2ccccc12)NC(=O)[C@@H](CC=C)CC(=O)N[C@H](CO)Cc1ccccc1 | -6% | . | ? | . | . | .
Cc1[nH]nc2c1/C(=N\O)CCC2 | 2% | -1% | -8% | -2% | 3% | 3%
CCC(C)NC(=O)CNC(=O)c1nn(-c2ccc(OC)cc2)c(=O)c2ccccc12 (stereo not given) | -3% | -11% | 2% | -3% | . | -1%
N#Cc1cc(C#N)c(SCC(=O)N2CC(=O)Nc3ccccc32)nc1N | 0% | -1% | 12µM* | -10% | . | 2%
Cc1ccccc1/C=N/N=C1/NC(=O)CCS1 | 10% | ? | ? | 16% | . | 1%
Cc1ccc(C)c(NC(=O)c2cnn3ccccc23)c1 | ? | ? | ? | 2% | -5% | 7%
CCN1CCCC1Cn1c(-c2ccccc2)nc2c(N(CCOC)CCOC)nc(C)nc21 (stereo not given) | . | . | . | . | -8% | .
COc1cccc(/C=N/NC(=S)NC2CC3CC2C2C=CCC32)c1O (stereo not given) | 7% | 5.4µM* | ? | 0% | . | -2%
COc1ccccc1Nc1nc2nonc2[nH]c1=O | -3% | ? | 7% | -3% | . | -10%
CCCC(=O)N1CCN(c2ccc(NC(=O)c3ccco3)cc2)CC1 | 9% | 1% | ? | 2% | -9% | 25%
Cc1cc(C)cc(NC(=O)CCCn2c3ccccc3c(=O)c3ccccc32)c1 | . | -19% | . | . | -47% | .
Cc1cccnc1NC(=O)c1ccc2c(c1)OCO2 | 11% | -22% | ? | -1% | . | 3%
Cc1cccc(NC(=S)NCCc2ccc3c(c2)OCCO3)c1C | -5% | -7% | ? | 0% | 8% | -4%
CC12CCC(C(=O)Nc3ccccc3Cl)(C(Br)C1=O)C2(C)C (stereo not given) | 0% | 2% | -2% | 1% | -20% | -7%
Cc1cc(C)n2cc(CSc3nc4cc(Cl)ccc4o3)nc2n1 | 2% | -1% | 0% | 1% | -16% | 1%
Cc1ccc2nc(-c3ccc(SCC(=O)N4CCc5ccccc54)nc3)[nH]c2c1 | 0% | 0.27µM* | ? | 3.5µM* | 11µM* | 3.2µM*
O=C(c1ccc2c(c1)N(Cc1ccc(Cl)cc1)C(=O)c1ccccc1S2(=O)=O)N1CCOCC1 | . | -1% | . | . | 3% | .
SMILES | ELG1 genotoxic | FLuc modulator | ELG1 repair inh | NPC1 prom act | SMN2 splice up | Rab9 prom act
Cc1cccc(-c2nnc(SCC(=O)N3CCCCC3)o2)c1 | . | ? | . | . | 4.5µM* | .
Cc1nc2c3ccccc3nc(SCC(=O)c3ccc(Cl)cc3)n2n1 | -4% | 0% | -20% | 0% | -8% | -13%
CCOc1ccc2nc(NCCNC(=O)c3cc(OC)c(OC)c(OC)c3)c(C#N)cc2c1 | -6% | -1% | 13µM* | 1% | . | -3%
CN(CC(=O)Nc1ccc(Cl)c(C(F)(F)F)c1)C(=O)CCCc1nc2ccccc2c(=O)[nH]1 | -7% | 0% | 11µM* | -8% | . | -13%
CN1C(=O)/C(=C\c2ccccc2)Sc2ccc(C(=O)N3CCN(c4ccccn4)CC3)cc21 | -6% | ? | -23% | -5% | -18% | 6%
COc1cccc(C(=O)O/N=C(\N)c2ccc(C)cc2)c1 | ? | 1.9µM* | ? | 3.2µM* | . | 26%
O=C(O)CC(CC(=O)Nc1ccc(-n2ccc(C(F)(F)F)n2)cc1)c1ccccc1 (stereo not given) | 3% | 3% | -2% | 2% | . | -3%
O=C(Nc1ccon1)c1csc2c1CCCC2 | 8% | ? | 14% | 8% | -3% | 9%
CNc1ccc(/C=C(\C#N)C(=O)Nc2ccccn2)cc1[N+](=O)[O-] | 0% | 0% | 16% | 2% | . | 0%
CCC(C(=O)NC(CC(=O)O)c1ccc(Cl)cc1)c1ccccc1 (stereo not given) | 0% | 0% | 9% | 1% | . | -2%
Cc1cc(/C=C(\C#N)C(=O)NC2CCCCCC2)c(C)[nH]1 | 10% | ? | ? | 24% | 30% | 23%
COC(=O)c1ccc(COC(=O)c2ccc(N(C)C)cc2)cc1 | 0% | -15% | 24% | ? | 7.1µM* | 21%
COc1ccccc1C(=O)Nc1ccc2c(c1)OCCO2 | ? | 7.6µM* | ? | 3.2µM* | 13µM* | 1.8µM*
COc1cc(OC)cc(-c2cc3nc(C)c(CCC(=O)Nc4ccc(F)c(Cl)c4)c(C)n3n2)c1 | . | ? | . | . | -11% | .
O=C(COC(=O)c1cc([N+](=O)[O-])ccc1NCCO)Nc1cccc(S(=O)(=O)N2CCCC2)c1 | -10% | -2% | ? | 0% | . | -3%
Cc1nn(-c2ccccc2)c(C)c1/C=N/NC(=O)c1ccccc1O | 9% | 1.9µM* | ? | 2% | . | 12%
O=C(c1ccncc1)N1CCC[C@@]2(CCN(Cc3ccncc3)C2)C1 | . | . | . | . | -7% | .
C#CCOCCOCCOCCNc1nc(N2CCN(C(=O)[C@H](CCCN=C(N)N)n3cc(C(N)[C@@H](C)CC)nn3)CC2)nc(N2CCN(C(=O)[C@H](CCCCN)n3cc([C@@H](N)CC(N)=O)nn3)CC2)n1 (stereo not given in full) | 1% | . | 22% | . | . | .
CC(C)Oc1ccc(/C=N/NC(=O)c2nnn(-c3nonc3N)c2CN(C)c2ccccc2)cc1 | -8% | ? | ? | -2% | . | 5%
COc1cccc(NC(=O)c2oc3ccc(S(=O)(=O)N4CCC5(CC4)OCCO5)cc3c2C)c1 | . | 1% | . | . | . | .
C=CCn1cccc(C(=O)Nc2ccc(Cl)cc2)c1=O | ? | 17µM* | ? | ? | . | ?
COCCNC(=O)/C(C#N)=C/c1ccc2c(c1)OCO2 | 13% | ? | ? | 3% | . | 17%
Cc1nc2ccccc2c2oc(C(=O)N3CCN(C4CCCCC4)CC3)cc12 | -4% | 2% | 7.3µM* | -6% | -53% | -15%
O=C(OCC(=O)c1ccccc1Br)c1ccncc1 | -7% | 11µM* | -8% | 0% | 4% | -3%
Cc1ccc(OCCn2nnc3ccccc32)cc1C | ? | 21µM* | ? | 2.5µM* | . | 2.5µM*
